Source: PubChem BioAssay AID1851 (National Center for Advancing Translational Sciences (NCATS), 2009)
About 4,000 (25%) of roughly 16,000 compounds were called active. Not shown: some 26% with an inconclusive outcome. Calls come from the whole dose curve; as a rule, active = well fitted curve in the direction sought with a large enough effect; inconclusive = small, poorly fitted or top-dose-only effect, or effect the other way; inactive = no such curve, though single readings can be large or run the other way. These entries were drawn from the full list.

Molecular target: Cytochrome P450 2C9 (Homo sapiens) (UniProt P11712)
Sequence (P11712 whole entry, looked up): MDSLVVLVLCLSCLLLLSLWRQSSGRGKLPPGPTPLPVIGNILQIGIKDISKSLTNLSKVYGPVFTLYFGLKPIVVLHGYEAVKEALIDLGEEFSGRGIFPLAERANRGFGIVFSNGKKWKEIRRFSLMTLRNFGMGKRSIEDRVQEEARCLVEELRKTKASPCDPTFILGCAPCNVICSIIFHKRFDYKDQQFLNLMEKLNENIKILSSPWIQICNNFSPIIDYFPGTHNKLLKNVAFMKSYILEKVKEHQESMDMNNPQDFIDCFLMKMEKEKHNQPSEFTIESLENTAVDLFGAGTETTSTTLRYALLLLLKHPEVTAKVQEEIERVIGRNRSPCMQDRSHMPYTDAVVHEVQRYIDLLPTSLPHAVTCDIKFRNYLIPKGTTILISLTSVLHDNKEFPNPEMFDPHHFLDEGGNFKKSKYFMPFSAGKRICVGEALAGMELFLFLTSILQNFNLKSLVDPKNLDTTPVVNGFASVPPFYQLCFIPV
Assay: Cytochrome panel assay with activity outcomes
Conditions: recombinant CYP, pro-luciferin dealkylation, luminescence, p450-cyp2c9; series mostly up to 57.1 µM
% is set by controls: 0 for no effect and ±100 for the full control effect.

AC50, inactive:
O=C(O)c1ccccc1OP(=O)(O)O
OC[C@@H]1O[C@@H](n2cnc3cncnc32)[C@@H](O)[C@H]1O
Cc1c(NC(=O)CN2CCN(c3ccccc3)CC2)c(=O)n(-c2ccccc2)n1C
Cc1cccc(NC(=S)c2nc3ccccc3s2)c1
C=CCOc1ccc2cccc(/C=N/NC(=O)c3cc4cc([N+](=O)[O-])ccc4s3)c2c1
Cc1ccc(C(=O)C2CCNCC2)cc1
C(/C=C/c1ccco1)=N/N1CCN(c2ccccc2)CC1
NC(=NCc1ccccc1)NC(=O)c1nc(Cl)c(N)nc1N
Cc1cccc(C(=O)NC2CCN(C(=O)N3CCOCC3)CC2)c1
COc1cccc(Cn2c(=O)c(-c3cccs3)nc3cnc(N(C)C)nc32)c1
CCCCC(=O)NCCc1c(Cc2ccccc2)[nH]c2ccccc12
N=C(N)SCCN
Cn1cnc2c(NCc3ccccc3)nc(NCCO)nc21
Cc1cc(C(F)F)n2nc(C(=O)Nc3sc4c(c3C#N)CCC(C)C4)nc2n1 (stereo not drawn)
O=C(c1csnn1)N1CCC[C@@]2(CCN(Cc3nccs3)C2)C1

AC50, active:
CCOC(=O)c1c(C)nc2sc3c(=O)n(-c4ccc(OC)cc4)nnc3c2c1-c1ccc(OC)cc1 10 µM
CN(C)S(=O)(=O)c1ccc(NC(=O)COC(=O)c2ccccn2)cc1 10 µM
CCCC(=O)N1c2ccccc2C(N(C(C)=O)c2ccccc2)CC1C (stereo not drawn) 3.98 µM
CCN(CC)c1ncnc2c1sc1nc(C)cc(C)c12 17.8 µM
CC1(C)Cc2c(C#N)c(SCc3ccccc3)nc(N3CCOCC3)c2CO1 0.708 µM
CC(C)(Oc1ccc(Cl)cc1)C(=O)Nc1cccnc1 14.1 µM
CCCCCCCCCCCCC/C=C\[C@@H](O)[C@H](CO)NC(C)=O 3.16 µM
N[C@H](CCC(=O)N[C@H](CSN=O)C(=O)NCC(=O)O)C(=O)O 5.01 µM
COc1cc2c(cc1C(F)(F)F)N(C(=O)Nc1cc(F)cc(-c3cccnc3)c1)CC2 0.794 µM

activity, negative = inhibition, inactive:
CN(C)Cc1ccccc1-c1cncnc1NCc1cccs1 -10.6% [at 2.29 µM]
C=C(C)CN(CC#N)CC(=C)C 11% [at 11.4 µM]
Cc1ccc(C)c(NC(=O)NCc2ccc(Cl)cc2)c1 -2.65% [at 11.4 µM]
CC(C)=CCC/C(C)=C/CO/N=C1/[C@H]2O[C@@H]2[C@@H](O)[C@H]2[C@H]1CCn1c(=O)n(Cc3cc4c(cc3Cl)OCO4)c(=O)n12 -2.9% [at 11.4 µM]
